Reference: PubChem BioAssay AID463173 (ICCB-Longwood Screening Facility, Harvard Medical School, 2010)
The whole screen tested about 52,000 compounds, of which about 4,300 (8.3%) were called active. Shown is part of a subset that was picked to be rich in actives. Values without a mark were called inactive. Rule as the data show it: active = survival mostly below about 52% (no sharp cut-off); inactive = mostly above about 56%.

test system: DeltatarO mutant; test: growth inhibition of S. aureus wild type versus tarO mutant, primary screen, teichoic acid synthesis inhibitors, RN4220, OD600 (AID 463173); details: OD600, 18 h, active compounds read low, screened at 18.75 µg/mL (by protocol)

Compared with `COc1ccccc1-n1nc(-c2ccccc2)c2cnc3cc(C(F)(F)F)ccc3c21`, `COc1ccc(NC(=O)Cn2nc(-c3ccccc3)c3cnc4ccc(C)cc4c32)cc1` is lower in survival: 81% for the first, 63% for the second.

First: CCCS(=O)(=O)N1CC(=O)N(c2cccc(Cl)c2C)C(C)(C(=O)NC2CCCC2)C1 (configuration not stated)
Second: O=C(NC1CCCCC1)C(c1cccs1)N(Cc1ccco1)C(=O)C1COc2ccccc2O1 (configuration not stated)
The survival of the first is higher: 99% for the first, 96% for the second.

Compared with `COc1ccccc1N1CCN(C(=O)c2cc3c(=O)n(Cc4ccco4)ccc3nc2C)CC1`, `CCc1nnc2c3ccccc3nc(N3CCN(c4cc(Cl)ccc4C)CC3)n12` is higher in survival: 80% for the first, 104% for the second.

Going from `CC(C)CN1CCc2nc(N3CCN(C)CC3)ncc2C1` to `Cc1ccc(C)c(N2CCN(c3nc4ccccc4n4c(C)nnc34)CC2)c1`, the survival falls from 83% to 77%.

Compared with `Sc1ccc2oc3ccc(S)cc3c2c1`, `O=C(Cc1ccc(Cl)cc1)Nc1ccc2oc(-c3ccccc3F)nc2c1` is higher in survival: 93% for the first, 118% for the second.

First: CCS(=O)(=O)c1nc(S(=O)(=O)c2ccc(C)cc2)c(NCc2ccccc2Cl)s1
Second: COc1cccc2sc(NC(=O)CS(=O)(=O)c3ccc(C)cc3)nc12
The survival of the first is lower: 81% for the first, 101% for the second.

Going from `CCc1nn(CC(=O)Nc2ccc(N(CC)CC)cc2C)c(=O)c2cc3sccc3n12` to `CCN(CC)c1ccc(NC(=O)c2cc(CN3CCCC3)on2)c(C)c1`, the survival rises from 77% to 102%.

First: COc1ccc(/C=C/c2nc3ccccc3c(=O)n2-c2cccc(C(F)(F)F)c2)cc1
Second: COc1ccccc1C1CC(=O)N(c2cccc(C(F)(F)F)c2)C2=C1C(=O)OC2 (configuration not stated)
The survival of the first is higher: 91% for the first, 56% for the second.

Going from `c1ccc(-c2cn(-c3ccccc3)c3ncnc(N4CCN(c5ccccc5)CC4)c23)cc1` to `Cc1nnc2c(N3CCN(c4ccccc4)CC3)nc3ccc(C(=O)c4ccccc4)cc3n12`, the survival falls from 90% to 80%.

First: O=CN1CCN(S(=O)(=O)c2ccc(S(=O)(=O)NC3CC3)cc2)CC1
Second: COc1ccc(OC)c(S(=O)(=O)N2CCC(n3c(C)nc4cccnc43)CC2)c1
The survival of the first is lower: 72% for the first, 73% for the second.

Compared with `CCOc1ccc(-c2nnc(SCC(=O)NCc3ccc(C)cc3)nc2-c2ccc(OCC)cc2)cc1`, `O=C(NCc1cccc(Cl)c1)C1CCCN(c2ncnc3onc(-c4ccc(F)cc4)c23)C1` (configuration not stated) is lower in survival: 106% for the first, 90% for the second.

First: Cc1ccc(NC(=O)c2ccco2)cc1NC(=O)CSc1ncnc2sc3c(c12)CCC3
Second: CCc1ccc2occ(CC(=O)Nc3sc4c(c3C(=O)NCCOC)CCCC4)c2c1
The survival of the first is lower: 54% for the first, 77% for the second.

First: COc1cccc(-c2nc(S(=O)(=O)c3ccccc3)c(N3CCC(C)CC3)o2)c1
Second: O=S(=O)(c1ccccc1)c1nc(-c2cccs2)oc1N1CCCCC1
The survival of the first is lower: 50% for the first, 116% for the second.

First: CC1CCN(c2nc3c(S(=O)(=O)c4ccccc4)nnn3c3ccsc23)CC1
Second: Clc1cccc(N2CCN(c3nc4ccccc4n4cnnc34)CC2)c1
The survival of the first is higher: 113% for the first, 62% for the second.

First: COc1ccc(CCNC(=O)CCCn2c(=O)c3ccccc3n(Cc3c(C)cc(C)cc3C)c2=O)cc1OC
Second: CCN(CC)C(=O)c1sc2c(c1C)c(=O)n(-c1ccc(C)c(C)c1)c(=O)n2CC(=O)Nc1ccc(OC)cc1OC
The survival of the first is higher: 89% for the first, 78% for the second.

Compared with `CCC(=O)Nc1cc(-c2cccc(C)c2)nn1-c1ccccc1`, `CCCC(=O)NC(C)c1nc2ccccc2n1Cc1ccccc1` (configuration not stated) is higher in survival: 83% for the first, 101% for the second.

First: CC1=C(C#N)C(=O)NC(C)(C)C1
Second: Cc1cc(N2CCOCC2)cc(C)[n+]1[O-]
The survival of the first is lower: 76% for the first, 90% for the second.

Going from `Cc1ccc(C)c(N2CCN(c3nc4ccc(Cl)cc4n4cnnc34)CC2)c1` to `Cc1ccc(C)c(N2CCN(c3nc4ccc(C(=O)c5ccccc5)cc4n4cnnc34)CC2)c1`, the survival falls from 89% to 79%.

Going from `CCc1nnc2c(N3CCN(c4cccc(C(F)(F)F)c4)CC3)nc3ccccc3n12` to `Cc1nnc2c(N3CCN(c4ccccc4F)CC3)nc3ccc(C(=O)c4ccccc4)cc3n12`, the survival falls from 108% to 93%.

First: Cc1ccc2nc(N3CCN(c4cccc(C)c4C)CC3)c3nnnn3c2c1
Second: Cc1ccc(N2CCN(c3nc4ccc(C(=O)c5ccccc5)cc4n4cnnc34)CC2)c(C)c1
The survival of the first is lower: 81% for the first, 82% for the second.

Compared with `COc1ccccc1-c1nnc2n(CCc3ccccc3)c(=O)c3ccccc3n12`, `COc1ccc(C)cc1NC(=O)c1nnn(Cc2cccc(Br)c2)c1N` is higher in survival: 69% for the first, 87% for the second.

First: COc1ccc(N2CCN(c3oc(-c4ccc(COc5cccc(C)c5)o4)nc3C#N)CC2)cc1
Second: CC(=O)c1ccc(N2CCN(c3ncnc4onc(C)c34)CC2)cc1
The survival of the first is higher: 102% for the first, 55% for the second.

Compared with `COc1cc2nc(C3CCC3)n(NC(=O)c3ccco3)c(=O)c2cc1OC`, `COc1ccc(S(=O)(=O)c2nnn(-c3cccc(Cl)c3)c2N)cc1` is lower in survival: 82% for the first, 56% for the second.

Going from `O=S1(=O)N=C(Nc2cccc(C(F)(F)F)c2)c2ccccc21` to `CC(C)c1ccc2c(c1)-c1ccccc1S(=O)(=O)N2CC(=O)N1CCCCC1`, the survival rises from 53% to 85%.

`Cc1cc(C)cc(N2C(=O)CC(c3ccc(C(F)(F)F)cc3)C3=C2COC3=O)c1` (configuration not stated) gave a survival of 72%.

For `CC1CCN(c2oc(-c3cccs3)nc2S(=O)(=O)c2ccccc2)CC1`, the survival was 35% (active).
For `Cc1ccc(S(=O)(=O)c2nc(-c3cccs3)oc2N2CCCCC2)cc1`, the survival was 39% (active).
In the case of `Cc1ccc2nc(N3CCN(c4cccc(C)c4C)CC3)c3nncn3c2c1`, the survival is reported as 39% (active).
For `FC(F)(F)c1cccc(N2CCN(c3nc4ccccc4n4cnnc34)CC2)c1`, the survival was 25% (active).
`Cc1ccc(Cl)cc1N1CCN(c2nc3ccc(C(=O)c4ccccc4)cc3n3cnnc23)CC1` was tested, and the survival was -4% (active).
For `CCc1nnc2c(N3CCN(c4cc(Cl)ccc4C)CC3)nc3ccccc3n12`, the survival was -5% (active).
`COc1ccccc1N1CCN(c2nc3ccc(C(=O)c4ccccc4)cc3n3c(C)nnc23)CC1` was tested, and the survival was 46% (active).
`CCc1ccc(C2CC(=O)N(c3cccc(C(F)(F)F)c3)C3=C2C(=O)OC3)cc1` (configuration not stated) was tested, and the survival was 57% (active).
